The supplement of paper PMC11732987, “Enantioselective OTUD7B fragment discovery through chemoproteomics screening and high-throughput optimisation” (Communications Chemistry, 2025)

What was measured:
Experiment in all cases: log2 ratio of Biotin-Ahx-Ub-VS probe labelling (fragment/DMSO); higher = less target engagement (more negative = stronger competition), active = hit call of the paper (q ≤ 0.05, log2 ratio ≤ -1)
Details in all cases: compound concentration: 200 uM; treatment time: 3 h
OTUD6B = biological target: T1, OTUD6B (UniProt Q8N6M0)
T1 sequence (whole entry): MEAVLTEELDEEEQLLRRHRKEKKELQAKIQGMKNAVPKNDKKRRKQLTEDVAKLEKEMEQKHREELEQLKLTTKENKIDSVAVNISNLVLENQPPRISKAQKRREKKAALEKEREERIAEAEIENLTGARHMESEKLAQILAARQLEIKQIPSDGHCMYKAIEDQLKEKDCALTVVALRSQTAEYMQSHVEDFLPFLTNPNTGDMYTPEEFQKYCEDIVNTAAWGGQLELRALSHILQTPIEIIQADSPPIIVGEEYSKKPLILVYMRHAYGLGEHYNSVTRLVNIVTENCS
Summary of the method: (§1)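 HEK293T lysate (495 µg per sample, in Tris/CHAPS/IGEPAL buffer with protease inhibitors) was exposed in triplicate for 3 h to fragment at 200 µM or to vehicle, then to Biotin-Ahx-Ub-VS at 0.5 µM final for 1 h. Labelled DUBs were enriched on NeutrAvidin, digested with LysC and trypsin, and analysed by diaPASEF LC-MS/MS. Spectronaut label-free quantities were normalised to the global median, and values are average log2 ratios of fragment over vehicle from an unpaired t-test. Only proteins with ≥2 unique peptides were used.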

OTUD7B = biological target: T2, OTUD7B (UniProt Q6GQQ9)
T2 sequence (whole entry): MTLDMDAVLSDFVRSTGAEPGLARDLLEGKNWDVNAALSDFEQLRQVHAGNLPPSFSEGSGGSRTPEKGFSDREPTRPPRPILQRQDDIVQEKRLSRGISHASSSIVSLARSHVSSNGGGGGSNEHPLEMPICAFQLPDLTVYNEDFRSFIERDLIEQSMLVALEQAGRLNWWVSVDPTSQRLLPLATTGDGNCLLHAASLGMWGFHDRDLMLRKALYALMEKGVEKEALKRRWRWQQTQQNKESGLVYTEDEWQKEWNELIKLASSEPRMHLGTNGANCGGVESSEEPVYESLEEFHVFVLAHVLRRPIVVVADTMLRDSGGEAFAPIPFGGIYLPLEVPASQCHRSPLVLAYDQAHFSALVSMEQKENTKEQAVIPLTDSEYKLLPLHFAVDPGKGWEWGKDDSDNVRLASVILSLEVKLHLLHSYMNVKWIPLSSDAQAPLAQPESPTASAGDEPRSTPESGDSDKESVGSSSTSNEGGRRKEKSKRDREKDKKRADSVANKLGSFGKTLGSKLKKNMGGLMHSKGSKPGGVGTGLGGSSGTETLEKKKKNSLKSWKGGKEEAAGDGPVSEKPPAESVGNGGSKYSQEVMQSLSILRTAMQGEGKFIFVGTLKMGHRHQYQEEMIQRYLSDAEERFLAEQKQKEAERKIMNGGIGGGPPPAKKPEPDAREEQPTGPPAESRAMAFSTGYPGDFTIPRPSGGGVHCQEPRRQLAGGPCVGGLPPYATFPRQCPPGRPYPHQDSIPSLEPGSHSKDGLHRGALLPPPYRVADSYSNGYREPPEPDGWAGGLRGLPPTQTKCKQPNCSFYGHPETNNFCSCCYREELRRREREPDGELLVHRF
Summary of the method: as §1

PRPF8 = PRPF8 (UniProt Q6P2Q9)
Summary of the method: as §1

PSMD7 = biological target: T3, PSMD7 (UniProt P51665)
T3 sequence (whole entry): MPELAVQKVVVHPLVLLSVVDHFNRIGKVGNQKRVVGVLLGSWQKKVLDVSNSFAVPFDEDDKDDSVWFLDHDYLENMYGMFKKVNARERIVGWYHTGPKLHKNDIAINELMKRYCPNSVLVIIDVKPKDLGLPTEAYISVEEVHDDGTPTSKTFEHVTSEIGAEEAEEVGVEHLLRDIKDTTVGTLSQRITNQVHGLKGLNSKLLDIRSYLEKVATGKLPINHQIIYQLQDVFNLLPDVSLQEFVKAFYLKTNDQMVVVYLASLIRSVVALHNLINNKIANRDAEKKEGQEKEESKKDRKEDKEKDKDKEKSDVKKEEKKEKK
Summary of the method: as §1

UCHL1 = UCHL1 (UniProt P09936)
Chain of UCHL1 (P09936 whole entry, looked up): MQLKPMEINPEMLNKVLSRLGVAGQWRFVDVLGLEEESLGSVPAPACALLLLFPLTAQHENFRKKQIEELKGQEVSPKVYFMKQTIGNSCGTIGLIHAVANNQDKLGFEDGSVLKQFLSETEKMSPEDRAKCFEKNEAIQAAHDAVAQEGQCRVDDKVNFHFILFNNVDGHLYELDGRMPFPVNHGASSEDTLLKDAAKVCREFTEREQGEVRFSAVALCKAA
Summary of the method: as §1

UCHL3 = biological target: T4, UCHL3 (UniProt P15374)
T4 sequence (whole entry): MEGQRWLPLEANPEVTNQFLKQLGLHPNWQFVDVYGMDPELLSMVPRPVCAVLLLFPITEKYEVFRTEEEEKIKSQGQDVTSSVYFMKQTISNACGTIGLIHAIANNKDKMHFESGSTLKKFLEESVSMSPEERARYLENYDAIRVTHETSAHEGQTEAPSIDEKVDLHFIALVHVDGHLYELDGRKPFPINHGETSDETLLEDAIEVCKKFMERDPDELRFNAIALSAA
Summary of the method: as §1

UCHL5 = biological target: T5, UCHL5 (UniProt Q9Y5K5)
T5 sequence (whole entry): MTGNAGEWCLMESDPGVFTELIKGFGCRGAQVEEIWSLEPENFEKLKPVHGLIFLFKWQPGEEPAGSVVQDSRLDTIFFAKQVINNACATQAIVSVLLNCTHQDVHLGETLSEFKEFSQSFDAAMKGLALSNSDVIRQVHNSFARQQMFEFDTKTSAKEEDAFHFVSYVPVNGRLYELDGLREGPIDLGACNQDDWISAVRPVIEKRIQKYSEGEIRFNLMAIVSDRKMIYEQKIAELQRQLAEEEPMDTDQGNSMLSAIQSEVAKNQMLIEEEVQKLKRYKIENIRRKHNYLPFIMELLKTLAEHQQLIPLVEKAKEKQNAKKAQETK
Summary of the method: as §1

USP10 = USP10 (UniProt Q14694)
Chain of USP10 (Q14694 whole entry): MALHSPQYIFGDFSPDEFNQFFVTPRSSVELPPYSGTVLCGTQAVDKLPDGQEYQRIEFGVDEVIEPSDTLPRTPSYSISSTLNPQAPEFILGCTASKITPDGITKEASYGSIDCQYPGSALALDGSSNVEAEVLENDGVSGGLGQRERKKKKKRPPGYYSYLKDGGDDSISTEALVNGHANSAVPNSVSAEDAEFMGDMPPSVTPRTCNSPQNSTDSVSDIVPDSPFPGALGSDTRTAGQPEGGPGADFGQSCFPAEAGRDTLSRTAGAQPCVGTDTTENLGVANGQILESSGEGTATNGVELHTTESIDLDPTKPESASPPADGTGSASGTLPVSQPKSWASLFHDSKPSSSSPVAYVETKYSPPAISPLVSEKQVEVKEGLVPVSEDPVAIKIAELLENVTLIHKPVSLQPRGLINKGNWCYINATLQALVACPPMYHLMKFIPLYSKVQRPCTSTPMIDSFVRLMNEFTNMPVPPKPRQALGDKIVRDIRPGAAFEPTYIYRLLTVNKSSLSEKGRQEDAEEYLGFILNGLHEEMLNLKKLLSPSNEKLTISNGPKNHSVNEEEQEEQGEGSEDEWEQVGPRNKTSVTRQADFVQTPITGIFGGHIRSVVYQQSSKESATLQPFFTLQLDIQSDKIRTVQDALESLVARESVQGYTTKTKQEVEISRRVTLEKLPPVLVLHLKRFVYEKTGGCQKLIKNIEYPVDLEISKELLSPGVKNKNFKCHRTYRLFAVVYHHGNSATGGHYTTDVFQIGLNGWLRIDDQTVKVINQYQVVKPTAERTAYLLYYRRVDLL
Summary of the method: as §1

USP15 = biological target: T6, USP15 (UniProt Q9Y4E8)
T6 sequence (whole entry): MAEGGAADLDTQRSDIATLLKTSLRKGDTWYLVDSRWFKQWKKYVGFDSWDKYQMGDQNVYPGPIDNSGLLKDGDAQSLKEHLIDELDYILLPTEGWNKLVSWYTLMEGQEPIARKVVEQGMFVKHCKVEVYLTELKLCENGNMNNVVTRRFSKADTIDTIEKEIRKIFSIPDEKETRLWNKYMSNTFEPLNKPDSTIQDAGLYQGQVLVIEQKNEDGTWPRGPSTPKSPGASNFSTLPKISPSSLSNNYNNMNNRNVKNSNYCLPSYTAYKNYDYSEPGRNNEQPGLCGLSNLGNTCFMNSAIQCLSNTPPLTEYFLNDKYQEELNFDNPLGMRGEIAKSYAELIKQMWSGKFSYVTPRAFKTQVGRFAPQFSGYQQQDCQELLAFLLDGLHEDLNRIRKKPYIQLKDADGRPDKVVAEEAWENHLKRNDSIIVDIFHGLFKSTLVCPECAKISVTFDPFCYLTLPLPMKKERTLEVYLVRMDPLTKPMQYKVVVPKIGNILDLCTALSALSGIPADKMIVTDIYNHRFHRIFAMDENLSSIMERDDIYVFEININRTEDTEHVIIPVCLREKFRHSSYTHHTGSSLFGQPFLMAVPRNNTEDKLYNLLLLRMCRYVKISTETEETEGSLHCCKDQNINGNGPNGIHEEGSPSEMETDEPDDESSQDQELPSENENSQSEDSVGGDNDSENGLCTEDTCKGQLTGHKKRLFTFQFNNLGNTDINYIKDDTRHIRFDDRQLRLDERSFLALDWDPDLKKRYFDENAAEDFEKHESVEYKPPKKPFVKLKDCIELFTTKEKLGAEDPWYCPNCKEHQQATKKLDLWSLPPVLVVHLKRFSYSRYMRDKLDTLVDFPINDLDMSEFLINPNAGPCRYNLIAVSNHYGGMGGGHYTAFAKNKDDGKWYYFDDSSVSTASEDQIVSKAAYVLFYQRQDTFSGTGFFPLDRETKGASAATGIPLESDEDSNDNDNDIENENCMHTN
Summary of the method: as §1

USP16 = USP16 (UniProt Q9Y5T5)
Chain of USP16 (Q9Y5T5 whole entry, looked up): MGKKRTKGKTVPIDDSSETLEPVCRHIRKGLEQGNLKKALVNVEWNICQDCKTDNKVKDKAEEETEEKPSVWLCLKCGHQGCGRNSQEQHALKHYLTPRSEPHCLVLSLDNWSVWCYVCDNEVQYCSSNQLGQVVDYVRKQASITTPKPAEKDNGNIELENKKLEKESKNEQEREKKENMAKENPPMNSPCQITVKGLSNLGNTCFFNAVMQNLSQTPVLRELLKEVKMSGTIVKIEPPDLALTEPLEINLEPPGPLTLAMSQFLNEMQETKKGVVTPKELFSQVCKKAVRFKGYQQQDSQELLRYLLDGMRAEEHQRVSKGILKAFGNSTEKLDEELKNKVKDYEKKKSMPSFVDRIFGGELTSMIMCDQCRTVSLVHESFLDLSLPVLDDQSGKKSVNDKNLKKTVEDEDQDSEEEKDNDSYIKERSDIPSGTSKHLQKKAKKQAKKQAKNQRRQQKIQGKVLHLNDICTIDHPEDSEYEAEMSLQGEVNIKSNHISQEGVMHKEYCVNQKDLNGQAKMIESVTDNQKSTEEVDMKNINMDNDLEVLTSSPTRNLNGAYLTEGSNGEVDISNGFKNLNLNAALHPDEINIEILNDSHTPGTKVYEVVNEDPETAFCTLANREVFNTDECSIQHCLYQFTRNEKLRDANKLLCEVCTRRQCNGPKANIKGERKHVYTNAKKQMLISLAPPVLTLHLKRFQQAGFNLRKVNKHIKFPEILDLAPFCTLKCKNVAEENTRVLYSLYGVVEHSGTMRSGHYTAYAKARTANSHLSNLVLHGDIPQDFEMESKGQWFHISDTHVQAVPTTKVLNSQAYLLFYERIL
Summary of the method: as §1

Measured: log2 ratio of Biotin-Ahx-Ub-VS probe labelling

O=C(CCl)N(Cc1ccsc1)C1CC1
inactive: OTUD6B 0.0351 | OTUD7B -0.317 | PRPF8 -0.0299 | PSMD7 -0.114 | UCHL1 -0.773 | UCHL3 0.415 | UCHL5 -0.238 | USP10 -0.125 | USP15 0.02 | USP16 0.463
